An excerpt weighted towards active compounds, which were near 19% of everything screened.
ELG1 DNA repair = blocks ELG1-dependent DNA repair in HEK293T cells. HEK293T ELG1-luciferase reporter, luminescence, 16 h; DNA damage induced by 5-fluorouridine. AID 504467. Potency, µM (titrated, usually from 46.1 µM), actives largely listed as inhibitors. hit rate 2.3% among 330,000; note: nearly all actives have a fitted effect of over 55% in size
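Step one: seed 2,000 cells per well. Step two: pin-transfer compound or DMSO alongside 5-fluorouridine. Step three: incubate 16 hr, 37 °C, 5% CO2. Step four: add ONE-Glo, wait 30 min, read luminescence.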
Giardia kill = kills Giardia lamblia; AID 540267; activity change, % at 7.66 µM, hits read low; Giardia lamblia trophozoite viability; hit rate 0.15% among 340,000; in the data active = activity change below about -80%; inconclusive = between about -30% and that limit;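 note: parasites exposed to compound for two days anaerobically before the ATP read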
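Killing of trophozoites was scored by loss of ATP luminescence after a 48 hrs anaerobic exposure to compounds at 37 deg C, using 100 cells per well.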
TDP1 cell noCPT = qHTS for Inhibitors of human tyrosyl-DNA phosphodiesterase 1 (TDP1): qHTS in cells in absence of CPT; AID 686978, 2013; hit rate 15% among 420,000; Potency, µM (titrated, usually from 46.2 µM), actives largely listed as inhibitors; DT40 Tdp1-/- hTDP1 cells, no CPT, ATP luminescence, 48 h; note: nearly all actives have a fitted effect of over 55% in size
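Readout: luminescence from CellTiter-Glo after 30 min in the dark at RT. Cells: DT40 Tdp1-/- with stable hTDP1, 400/well. Exposure: compounds alone, ≥48 hr, 37 °C.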
TDP1 block = inhibitors of human tyrosyl-DNA phosphodiesterase TDP1; Q9NUW8; recombinant TDP1, AlphaScreen DNA substrate cleavage; Potency, µM (highest dose often 130 µM), most hits filed as inhibitors; hit rate 0.28% among 350,000; note: nearly all actives have a fitted effect of over 40% in size
Target sequence (Q9NUW8 whole entry, looked up): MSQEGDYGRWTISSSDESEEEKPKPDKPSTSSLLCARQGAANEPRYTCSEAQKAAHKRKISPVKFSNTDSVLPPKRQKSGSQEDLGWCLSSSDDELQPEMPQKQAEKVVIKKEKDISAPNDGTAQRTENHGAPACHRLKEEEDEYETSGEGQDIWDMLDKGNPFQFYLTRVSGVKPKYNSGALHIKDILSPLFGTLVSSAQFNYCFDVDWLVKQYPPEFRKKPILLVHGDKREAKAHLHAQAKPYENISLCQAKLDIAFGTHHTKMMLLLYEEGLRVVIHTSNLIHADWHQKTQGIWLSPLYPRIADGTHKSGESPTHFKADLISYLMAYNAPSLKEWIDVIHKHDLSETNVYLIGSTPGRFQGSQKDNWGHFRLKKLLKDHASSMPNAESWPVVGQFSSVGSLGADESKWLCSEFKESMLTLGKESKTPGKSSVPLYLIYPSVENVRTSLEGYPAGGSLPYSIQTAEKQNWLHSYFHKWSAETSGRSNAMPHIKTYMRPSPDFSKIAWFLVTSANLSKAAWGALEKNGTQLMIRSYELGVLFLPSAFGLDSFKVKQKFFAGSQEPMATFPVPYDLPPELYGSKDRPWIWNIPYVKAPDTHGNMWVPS
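Here, a 5' biotin and 3' phosphotyrosine-FITC DNA oligonucleotide reports Tdp1 activity: intact substrate bridges AlphaScreen beads, while cleavage leaves a 3' phosphate and drops signal. All incubations at room temperature.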
IL-1B inflam inh = inhibitors of inflammasome signaling (IL-1 beta secretion). THP-1 LPS/ATP IL-1B secretion, AlphaLISA, 16 h; stronger effect = lower value. activity change, % at 57.5 µM. hit rate 4.7% among 360,000; in the data active = activity change below about -50%; inconclusive = mostly about -30% to -49%
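Secreted IL-1B measured by AlphaLISA bead assay after 16 h compound exposure of THP-1 cells; compounds (final up to 57.5 uM) added 1 h before LPS (250 ng/mL) and ATP (1.25 mM) stimulation; lower signal means less secretion.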
DT40 TDP1 CPT = DT40-hTDP1 cell growth loss with CPT | chicken DT40 Tdp1-/-;hTDP1 cells + 20 nM CPT, ATP luminescence, 48 h | Potency, µM (highest dose often 46.2 µM), hits mostly inhibitors | AID 686979 | hit rate 12% among 420,000; note: nearly all actives have a fitted effect of over 55% in size
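Chicken DT40 Tdp1-/- cells stably complemented with human TDP1 were seeded at 400 cells/well in medium containing 20 nM camptothecin, exposed to pin-transferred compounds, and grown at 37 °C for at least 48 hr. Viability was read as ATP luminescence.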
Numbers stand for hits; [ ] = remark or other dose. Unless noted, calls come from the whole dose curve; as a rule, active = well fitted curve in the direction sought with a large enough effect; inconclusive = small, poorly fitted or top-dose-only effect, or another doubt; inactive = no such curve, though single readings can be large; an effect the other way counts as inactive or inconclusive.

For CCN1C(=O)C(NC(C)=O)c2cc(OC)ccc21 (centres undefined) the results were ELG1 DNA repair inactive, Giardia kill inactive, TDP1 cell noCPT inactive, TDP1 block inactive, IL-1B inflam inh inactive and DT40 TDP1 CPT inactive.
For O=[N+]([O-])c1ccccc1S(=O)c1ccccc1[N+](=O)[O-] the results were TDP1 cell noCPT 16µM, IL-1B inflam inh inactive and DT40 TDP1 CPT 10µM.
For COc1ccccc1N(CC(=O)Nc1ccc2c(c1)OCO2)S(=O)(=O)c1ccccc1 the results were ELG1 DNA repair inconclusive, Giardia kill inactive, TDP1 cell noCPT 13µM, TDP1 block inactive, IL-1B inflam inh inactive and DT40 TDP1 CPT inconclusive.
`CN(C)c1ncnc(N(C)C)c1[N+](=O)[O-]` gave ELG1 DNA repair inactive, Giardia kill inactive, TDP1 cell noCPT inactive, TDP1 block inactive, IL-1B inflam inh inactive and DT40 TDP1 CPT inactive.
For S=C(NCCc1ccccc1)N1CCn2cccc2C1c1cccnc1 (centres undefined) the results were ELG1 DNA repair inconclusive, Giardia kill inactive, TDP1 cell noCPT inconclusive, TDP1 block inactive, IL-1B inflam inh -66.0 and DT40 TDP1 CPT inconclusive.
Screening Cc1ccc(Nc2c(-c3ccco3)nc3nc(C)cc(C)n23)cc1 returned ELG1 DNA repair inactive, Giardia kill inactive, TDP1 cell noCPT inconclusive, TDP1 block inactive, IL-1B inflam inh inactive and DT40 TDP1 CPT inconclusive.
For CCOC(=O)c1cnc(SC2CC(=O)N(c3ccc(OC)c(OC)c3)C2=O)nc1N (centres undefined) the results were ELG1 DNA repair inactive, Giardia kill inactive, TDP1 cell noCPT inconclusive, TDP1 block inactive, IL-1B inflam inh inactive and DT40 TDP1 CPT 20.6µM.
O=C(C1CCCN(S(=O)(=O)c2ccc(Br)cc2)C1)N1CCOCC1 (centres undefined) was read as ELG1 DNA repair inactive, Giardia kill inactive, TDP1 cell noCPT inconclusive, TDP1 block inactive, IL-1B inflam inh inactive and DT40 TDP1 CPT inconclusive.
Screening O=C(NCc1cccnc1)c1ccc(NS(=O)(=O)c2ccc(F)cc2)cc1 returned ELG1 DNA repair inactive, Giardia kill inactive, TDP1 cell noCPT inactive, TDP1 block inactive, IL-1B inflam inh inactive and DT40 TDP1 CPT inactive.
`CCc1noc(C)c1C(=O)NCCc1ccc(Cl)cc1` gave ELG1 DNA repair inactive, Giardia kill inactive, TDP1 cell noCPT inconclusive, IL-1B inflam inh inactive and DT40 TDP1 CPT inactive.
`CCCN1CNC(=S)N(c2cc(C)ccc2C)C1` gave ELG1 DNA repair inactive, Giardia kill inactive, TDP1 cell noCPT inactive, TDP1 block inactive, IL-1B inflam inh inactive and DT40 TDP1 CPT inactive.
`Cc1c(C(=O)NCc2ccccc2CN2CCCC2)oc2ccc(F)cc12` gave ELG1 DNA repair inactive, Giardia kill inactive, TDP1 cell noCPT inconclusive, TDP1 block inactive, IL-1B inflam inh inactive and DT40 TDP1 CPT 20.6µM.
O=C(NC(=S)Nc1ccccc1N1CCCC1)c1ccco1 was read as ELG1 DNA repair inactive, Giardia kill inactive, TDP1 cell noCPT inconclusive, TDP1 block inactive and DT40 TDP1 CPT inactive.
For CCOC(=O)C1CCCN(C(=O)c2ccc3nc(-c4ccc(OC)c(OC)c4)c(-c4ccc(OC)c(OC)c4)nc3c2)C1 (centres undefined) the results were ELG1 DNA repair 1.8µM, Giardia kill inactive, TDP1 cell noCPT inconclusive, TDP1 block inactive, IL-1B inflam inh inactive and DT40 TDP1 CPT 29µM.
`O=C(CSc1ccc2nc(-c3ccccc3)cn2n1)Nc1ccccc1C(F)(F)F` gave TDP1 cell noCPT inconclusive, TDP1 block inactive and DT40 TDP1 CPT inactive.
`CN(C)c1nc(N/N=C/c2ccccc2O)nc(Nc2ccc(F)cc2)n1` gave ELG1 DNA repair inconclusive, Giardia kill inactive, TDP1 cell noCPT 0.581µM, TDP1 block inactive, IL-1B inflam inh inactive and DT40 TDP1 CPT 2.31µM.
`Cc1cc(Cl)n2nc(C)c(-c3ccc(Cl)cc3)c2n1` gave ELG1 DNA repair inactive, Giardia kill inactive, TDP1 cell noCPT inconclusive, TDP1 block inactive, IL-1B inflam inh -99 and DT40 TDP1 CPT inconclusive.
For COc1ccccc1CNc1nc2nc(C)c(Cl)c(C)n2n1 the results were TDP1 cell noCPT inconclusive, TDP1 block inactive and DT40 TDP1 CPT inactive.
Cc1nn(CCCC(=O)Nc2cc(Oc3ccccc3)cc([N+](=O)[O-])c2)c(C)c1[N+](=O)[O-] was read as ELG1 DNA repair inconclusive, Giardia kill inactive, TDP1 cell noCPT inconclusive, TDP1 block inactive, IL-1B inflam inh -50 and DT40 TDP1 CPT inconclusive.
O=C(CCN1C(=O)/C(=C/C=C/c2ccccc2)SC1=S)Nc1ccccn1 was read as ELG1 DNA repair inconclusive, Giardia kill inactive, TDP1 cell noCPT inconclusive, TDP1 block inactive, IL-1B inflam inh inactive and DT40 TDP1 CPT 16µM.
`CCCCOC(=O)c1ccc(NC(=O)c2csnn2)cc1` gave TDP1 cell noCPT inactive, TDP1 block inactive and DT40 TDP1 CPT inactive.
Screening COC1=CC(=O)OC(c2cccc([N+](=O)[O-])c2)C1 (centres undefined) returned TDP1 cell noCPT inactive, IL-1B inflam inh inactive and DT40 TDP1 CPT inactive.
Screening CCNS(=O)(=O)c1ccc(C)cc1 returned TDP1 block inactive.
CC(C)NCCCCOc1cccc(Br)c1 was read as ELG1 DNA repair inactive, Giardia kill inactive, TDP1 cell noCPT 23µM, TDP1 block inactive, IL-1B inflam inh inactive and DT40 TDP1 CPT inconclusive.
Screening Cc1cc(C)c2cc(C#N)c(N3CCCN(C(=S)NCCCN(C)C)CC3)nc2c1 returned ELG1 DNA repair inactive, Giardia kill inactive, TDP1 cell noCPT 23µM, IL-1B inflam inh -56 and DT40 TDP1 CPT inconclusive.
`Cc1nc2c(ncn2-c2ccccc2)c(=O)n1NC(=O)CN1CCN(C)CC1` gave ELG1 DNA repair inconclusive, Giardia kill inactive, TDP1 cell noCPT inactive, IL-1B inflam inh inactive and DT40 TDP1 CPT inactive.
O=c1c2ccccc2c(C=NCCCN2CCOCC2)c(O)n1Cc1ccccc1 was read as ELG1 DNA repair inactive, Giardia kill inactive, TDP1 cell noCPT inconclusive, TDP1 block inactive, IL-1B inflam inh inactive and DT40 TDP1 CPT 18µM.
Clc1nc2ccccc2nc1-c1ccccc1 was read as ELG1 DNA repair inconclusive, Giardia kill inactive, TDP1 cell noCPT inactive, TDP1 block inactive, IL-1B inflam inh inactive and DT40 TDP1 CPT inactive.
`COCCOC(=O)c1c(-c2ccccc2)c(-c2ccccc2)nn(C)c1=O` gave TDP1 cell noCPT 21µM, TDP1 block inactive and DT40 TDP1 CPT inconclusive.
